Sampled rows, rich in hits. Any-hit rate of the full collection: about 6.6%.
CSC inhib: blocks cancer stem cells. inhibition, % at 7.5 µM. hit rate 1.1% among 300,000. cancer stem cell-like cells viability, luminescence; in the data active means inhibition above about 75%; tested in HMLE shEcad cells
MPTP block: permeability transition pore inhibition. hit rate 1.4% among 360,000. AID 602449. isolated mouse mitochondria, Ca2+ swelling absorbance, 30 min. inhibition, % at 10 µM;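 active means inhibition of 50% or more, scaled per plate between neutral and stimulator controls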;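 further: 0% = DMSO wells given calcium and 100% = 1 mM EGTA wells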
NR3A LBD binder: modulators (binders) of human NR3A ligand-binding domain. NR3A LBD differential scanning fluorimetry, Tm shift; 0% = protein alone, 100% = glycine-bound protein. Tm shift relative to glycine control, % at 25 µM. hit rate 2.5% among 340,000. AID 1259313;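 active means melting temperature shift of at least 10% of the positive control shift, at one fixed dose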
Beta cell apopt: blocks beta cell apoptosis | INS-1E cytokine-induced death, ATP luminescence, 48 h; percent of positive-control rescue, neutral wells zero | protection from apoptosis, % (concentration not given with the values) | hit rate 0.8% among 300,000 | AID 435005;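 active means Every replicate reaches about 75%, or at least half do and their mean reaches it too, limit read from the data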;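 further: 0% = cytokine-treated negative control wells and 100% = positive control rescue; higher means more ATP so stronger rescue from cytokine killing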
Gli-Sufu antag: blocks Gli-Sufu signaling in a luciferase reporter; Sufu-KO-LIGHT fibroblasts, Gli luciferase reporter luminescence; hit rate 0.74% among 340,000; inhibition, % at 5 µM; AID 588413;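 active means inhibition above about 55%, limit read from the data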;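 further: 0% = DMSO-treated cells and 100% = wells with medium but no cells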
Mdm2-MdmX inh: inhibitors of human Mdm2/MdmX interaction | O15151+Q00987 | SaOS-2 split-luciferase Mdm2/MdmX complementation, luminescence | inhibition, % at 8 µM | hit rate 3% among 330,000 | AID 485346;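 active means inhibition of at least 50% at 8 µM in the primary screen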
The depositor's hits bear a star; · = not tested or not shown.

SMILES	CSC inhib	MPTP block	NR3A LBD binder	Beta cell apopt	Gli-Sufu antag	Mdm2-MdmX inh
OC(COc1cccc2ccccc12)CN1CCN(c2ccccc2Cl)CC1 (stereo unspecified)	114*	1	-14	-11	6	·
CCOc1ccc(-n2c(=S)sc3c(=O)n(-c4ccc(F)cc4)c(SCC(=O)O)nc32)cc1	·	-2	15*	·	3	10
O=C(Nc1ccc(F)c(Cl)c1)Nc1nnc([C@@H]2O[C@H](CO)[C@@H](O)[C@H]2O)s1	·	-2	·	·	·	·
CC(C)CNC(=S)NC1CCCC1	-4	3	-2	0	1	-4
CCc1ccc(C2CC(c3cccc(Cl)c3)n3nc(N)nc3N2)cc1 (stereo unspecified)	4	40	2	105*	-12	10
Cc1cc(O)c(Oc2cc(C)cc(O)c2O)c(O)c1	80*	1	0	-11	6	-3
Cc1ccc(NC(=O)CN(C)C(=O)C2CCC2)cc1	·	-2	0	·	-12	·
CC1(C(=O)N2Cc3ccccc3C2)CCN1C(=O)C1(c2ccc(Cl)cc2)CC1 (stereo unspecified)	·	0	·	·	·	·
COc1ccc(S(=O)(=O)N2CCC[C@@H]2C(=O)N2CCC[C@H]2C(=O)NCc2ccncc2)cc1C	·	-1	·	·	·	·
Cc1cccc(NS(=O)(=O)c2ccc3c(c2)Cc2cc(S(=O)(=O)Nc4cccc(C)c4C)ccc2-3)c1C	29	3	13*	12	1	·
COc1ccc(N2CCN(C(=O)Cn3cnc4c(cnn4-c4ccccc4)c3=O)CC2)cc1	-9	-1	0	-6	-1	19
COc1ccc(CCN(CC(=O)NC(C)(C)C)C(=O)Cn2nnc(-c3ccc(C)o3)n2)cc1OC	-10	-1	-1	-2	-7	-17
CCOC(=O)c1sc(N/N=C/c2ccc(N(C)C)cc2)nc1C	-8	2	-4	-15	-66	-4
O=C(Nc1ccc(Oc2cccnc2)cc1)C1CCN(Cc2cc(Cl)ccc2O)CC1	20	1	88*	-7	4	41
CCCC(O)(c1ccc(Cl)cc1)C(CN1CCOCC1)c1ccc(Cl)cc1 (stereo unspecified)	94*	0	-15	7	14	14
O=C(Nc1ccccc1)c1ccc(Nc2c([N+](=O)[O-])cc([N+](=O)[O-])c3ccccc23)cc1	-3	42	11*	22	21	47
C=CCn1c(N)c(C(=O)Nc2ccc(C)c(C)c2)c2nc3ccccc3nc21	19	3	24*	·	6	-61
CCc1ccccc1NC1c2ccccc2C(=O)N1c1cc(C)ccn1 (stereo unspecified)	-3	0	17*	-7	0	-7
CCc1cccc(OCC(O)Cn2c(N3CCCCC3)nc3c2c(=O)[nH]c(=O)n3C)c1 (stereo unspecified)	-21	0	1	2	12	1
Cn1c(N)nc(N)c(NC=O)c1=O	·	-1	·	·	·	·
N/C(=N\OC(=O)c1ccc(Br)o1)c1cccnc1	5	0	0	-4	-35	-59
CCCCN(CCCC)Cc1cc(=O)oc2ccc3ccccc3c12	·	2	·	·	·	·
CCOC(=O)N1CCN(C(=O)c2ccc(OCC)c(OCC)c2)CC1	-2	1	10*	-2	-5	5
COc1ccc(C2c3[nH]c4ccccc4c3CCN2C(=O)c2ccc(=O)n(C)n2)c(F)c1 (stereo unspecified)	3	0	-19	11	25	-11
CC1Nc2nc(N(C)C)[nH]c(=O)c2NC1C (stereo unspecified)	10	2	1	2	2	·
SMILES	CSC inhib	MPTP block	NR3A LBD binder	Beta cell apopt	Gli-Sufu antag	Mdm2-MdmX inh
CCCCNc1c(-c2ccc(SC(C)CC)c(OC)c2)nc2ccc(C)cn12 (stereo unspecified)	123*	16	-14	53	29	50
CSc1ccc(C=NNc2ccc(S(=O)(=O)Nc3ccccc3C(=O)O)cc2[N+](=O)[O-])cc1	25	49	9	10	-6	2
O=C(COc1ccc(Br)cc1)N1CCc2ccccc21	17	9	12*	-20	-39	-56
O=C(Nc1nc2c(F)c(F)c(F)cc2s1)c1ccco1	6	2	1	2	-79	-83
O=C(Nc1cccc(-c2nc3ccccc3s2)c1)c1ccc2c(c1)OCO2	28	3	10*	-4	-14	-16
Oc1ccc(Cl)cc1CNCc1ccc(C(F)(F)F)cc1	28	2	-4	-4	4	-2
CCc1nc(SCc2ccccc2C#N)n[nH]1	·	0	0	·	-13	3
O=C(COC(=O)C1=COCCO1)Nc1cccc(S(=O)(=O)N2CCOCC2)c1	-11	0	11*	-3	-1	8
O=C(CCC(=O)Nc1nnc(C2CCCCC2)s1)Nc1ccc(F)cc1	1	-2	-3	-4	-22	0
COc1cccc(NC(=O)NCCc2ccc(Cl)cc2)c1	1	0	2	-4	-10	-9
COc1cccc(/C=N/NC(=O)c2ccc3nc[nH]c3c2)c1	-14	1	4	4	-4	20
NC(=S)Nc1ccc(S(=O)(=O)c2ccc(NC(N)=S)cc2)cc1	-4	-1	23*	-12	7	-15
CC(NC(=O)c1ccc(CS(C)(=O)=O)cc1)c1ccc(-n2ccnc2)cc1 (stereo unspecified)	0	1	-1	0	-9	-10
N#CC1C(=O)NC(=O)C(C#N)C12CCCC(C(F)(F)F)C2 (stereo unspecified)	·	0	-1	·	-13	·
COc1cccc(Oc2coc3cc(OC(=O)N4CCOCC4)ccc3c2=O)c1	·	2	10*	3	1	-6
Cc1cc(C)c2sc(NC(=O)c3ccc([N+](=O)[O-])o3)nc2c1	92*	4	15*	3	-10	17
COCc1c(C(=O)N/N=C/c2cccc3ccccc23)nnn1-c1nonc1N	-2	0	31*	1	-2	26
C[C@H](NC(=O)NCc1ccc(F)cc1)C(=O)O	-6	-11	-1	-5	1	14
COc1cc(OC)c(OC)cc1/C=N/n1c(-c2n[nH]c3c2CCC3)n[nH]c1=S	7	1	-1	0	3	11
Cc1ccc(F)c([C@H]2[C@@H]3C=CCC[C@@]3(C)C(=O)N2Cc2ccccc2)c1	14	0	1	-7	-4	-19
O=C(N/N=C/c1c[nH]c2ccccc12)c1cc(-c2ccccc2)n[nH]1	21	1	31*	4	-2	28
O=C(CSc1ccc2c(c1)OCCO2)Nc1ccc(Cl)cn1	19	2	0	-7	0	11
Clc1ccc(SCNc2ccccc2Cl)cc1	-2	-1	10*	-10	4	-22
CN(C)c1nc(NCc2ccccc2)nc(SCC(=O)Nc2ccc(Cl)c(Cl)c2)n1	-7	45	32*	1	11	14
